This note sets out measurements from PubChem BioAssay AID651551 (Sanford-Burnham Center for Chemical Genomics, 2012).

For the assay, the target named is PEG-3 (UniProt Q6IN02). As to the kind of experiment: GAPDH versus PEG-3 reporter suppression – cell-based, luminescence, counter-screen for PEG-3 promoter inhibitor project, SAR follow-up (AID 651551). Conditions: HeLa PEG-Prom / GAPDH luciferase reporter, 6 or 24 h, run 1, 24 h; at 99 µM (top of the series). (The purpose of a counterscreen is to sort out artefacts and off-target activity.)
Turning to `COc1ccc(-n2nc(C(=O)NCC(=O)Nc3cccc(OC)c3)c3ccccc3c2=O)cc1`, the inhibition % (higher = more inhibition) came to 24.5%.

With `O=C(Nc1nccs1)c1nn(-c2ccccc2)c(=O)c2ccccc12`, the inhibition % (higher = more inhibition) was 41.8%.

As to `COCCCNC(=O)c1ccc(Cn2c(=O)c3ccccc3n(Cc3ccccc3C#N)c2=O)cc1`, the inhibition % (higher = more inhibition) was 54.2%.

For the molecule `Cc1cc(NC(=O)c2ccccc2)n(-c2nc3ccccc3n2C)n1`, the inhibition % (higher = more inhibition) is 10.1%.

Take `CCCn1nc(C(=O)Nc2nc(-c3ccccn3)cs2)c2ccccc2c1=O`: the inhibition % (higher = more inhibition) came to 39.1%.

With `Cc1cc(NC(=O)c2cccc(C)c2C)n(-c2nc3ccccc3[nH]2)n1`, the inhibition % (higher = more inhibition) amounted to 79.1%.

Take `Cc1cc(NC(=O)c2ccccc2C)n(-c2nc3ccccc3[nH]2)n1`: the inhibition % (higher = more inhibition) came out at 47.5%.

On to `COc1ccc(-n2nc(C(=O)NCC(=O)Nc3cc(OC)c(OC)c(OC)c3)c3ccccc3c2=O)cc1OC`, for which the inhibition % (higher = more inhibition) was 47.5%.

As for `Cc1nc(NC(=O)c2ccccc2)sc1-c1csc(Nc2cccc(Cl)c2C)n1`, the inhibition % (higher = more inhibition) is -27.2%.

As for `O=C(Nc1nc2ccccc2s1)c1nn(-c2ccccc2)c(=O)c2ccccc12`, the inhibition % (higher = more inhibition) was -7.12%.

As for `COc1ccc(Cl)cc1Nc1nc(-c2sc(NC(=O)c3ccccc3)nc2C)cs1`, the inhibition % (higher = more inhibition) was found to be 44.2%.

Consider `Cc1nc(NC(=O)c2ccccc2)sc1-c1csc(Nc2ccccc2Cl)n1`, for which the inhibition % (higher = more inhibition) was -64.6%.

As for `CCCn1nc(C(=O)Nc2nc(-c3ccncc3)cs2)c2ccccc2c1=O`, the inhibition % (higher = more inhibition) turned out to be 31.6%.

For the molecule `Cc1nc(NC(=O)c2ccccc2)sc1-c1csc(Nc2ccccc2)n1`, the inhibition % (higher = more inhibition) came out at 73.4%.

Turning to `CCn1cc(C(=O)NCc2ccco2)c(=O)c2cc(S(=O)(=O)N3CCCC3)ccc21`, the inhibition % (higher = more inhibition) came out at 47.5%.

Regarding `O=C(Nc1nc(-c2ccccc2)cs1)c1nn(-c2ccccc2)c(=O)c2ccccc12`, the inhibition % (higher = more inhibition) turned out to be 13%.

Take `CCn1nc(C(=O)Nc2nc(-c3ccccn3)cs2)c2ccccc2c1=O`: the inhibition % (higher = more inhibition) came out at 49.2%.

For the molecule `COc1ccccc1Nc1nc(-c2sc(NC(=O)c3ccco3)nc2C)cs1`, the inhibition % (higher = more inhibition) is 18.8%.

As to `COc1ccc(-n2nc(C(=O)NCC(=O)Nc3ccc(OC)c(OC)c3)c3ccccc3c2=O)cc1`, the inhibition % (higher = more inhibition) came to 53.3%.

In the case of `Cc1cc(NC(=O)c2ccccc2)n(-c2nc3ccccc3[nH]2)n1`, the inhibition % (higher = more inhibition) is -6.81%.

In the case of `Cc1cc(NC(=O)c2ccccc2C(F)(F)F)n(-c2nc3ccccc3[nH]2)n1`, the inhibition % (higher = more inhibition) turned out to be 93.5%.

`CCCn1nc(C(=O)Nc2nc3ccccc3s2)c2ccccc2c1=O`: the inhibition % (higher = more inhibition) is 33.1%.

Consider `Cc1ccc(Cl)cc1Nc1nc(-c2sc(NC(=O)c3ccco3)nc2C)cs1`, for which the inhibition % (higher = more inhibition) came to 24.5%.
